Rows were chosen to be rich in hits. Some 2.3% of all compounds tested hit in one or more screens of this group.
CHRM1 PAM: human M1 muscarinic receptor positive allosteric modulators, primary screen, CHO-K1 cells, Fluo-8 calcium fluorescence, 1536-well | Muscarinic acetylcholine receptor M1 (Homo sapiens), P11229 | CHO-K1 hM1, ACh EC20; 0% = ACh EC20, 100% = maximal ACh | activation, % at 3 µM | 360,000 compounds, 0.088% hits | AID 588819, 2011; in the data active = activation above about 19%, passing the limit was not always enough
Target sequence (P11229 whole entry, looked up): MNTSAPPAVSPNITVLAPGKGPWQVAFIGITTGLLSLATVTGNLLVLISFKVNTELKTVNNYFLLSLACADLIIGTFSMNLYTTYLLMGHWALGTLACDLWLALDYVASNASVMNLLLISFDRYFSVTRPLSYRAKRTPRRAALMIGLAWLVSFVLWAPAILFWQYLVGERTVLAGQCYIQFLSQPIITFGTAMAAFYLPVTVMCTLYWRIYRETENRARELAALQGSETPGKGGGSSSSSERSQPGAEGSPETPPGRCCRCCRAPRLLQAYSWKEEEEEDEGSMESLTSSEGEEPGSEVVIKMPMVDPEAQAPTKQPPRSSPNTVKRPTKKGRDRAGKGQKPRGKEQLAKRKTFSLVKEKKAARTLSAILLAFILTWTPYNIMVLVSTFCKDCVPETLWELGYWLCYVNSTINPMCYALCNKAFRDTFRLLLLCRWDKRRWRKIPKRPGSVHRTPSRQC
M1 PAM parental: nonselective calcium activators in parental CHO-K1 cells, primary screen, counter-screen for M1 PAM project, cell-based, Fluo-8 calcium fluorescence, full deck, 1536-well; ATP EC20; 0% at ATP EC20, 100% at ATP max; 360,000 compounds, 0.02% hits; activation, % at 3 µM;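 active = activation above the run cutoff, the mean activation of all test compounds plus 3 SD, cut at about 40% in these data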;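 note: peak over basal fluorescence ratio in a 140 s read after ATP addition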
CHO-K1 Ca ag: counter-screen for M1 agonists: effect in parental CHO-K1 cells | 360,000 compounds, 0.48% hits | Fluo-8 calcium fluorescence; scaled to maximal ATP response, vehicle zero | activation, % at 3 µM; in the data active = activation above about 15%;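 note: untransfected CHO-K1 host cells lacking M1 receptor as counterscreen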
CHO-K1 Ca antag: nonselective inhibitor or artifact in parental CHO-K1 cells; ATP-induced calcium, Fluo-8 fluorescence; inhibition, % at 3 µM; 360,000 compounds, 0.6% hits; AID 602250;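 active = inhibition above a per-plate cutoff, the plate's mean sample inhibition plus 3 SD, cut at about 24% in these data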;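 note: 0% = DMSO plus EC80 ATP and 100% = DMSO alone without ATP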
CHRM1 antagonist: human M1 muscarinic receptor antagonists, primary screen, CHO-K1 cells, Fluo-8 calcium fluorescence, 1536-well; Muscarinic acetylcholine receptor M1 (Homo sapiens), P11229; CHO-K1 hM1, ACh EC80 antagonist; inhibition, % at 3 µM; 360,000 compounds, 1.3% hits;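 active = percent inhibition above its own plate's cutoff, namely the mean of that plate's compound wells plus 3 SD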;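 note: peak over basal fluorescence ratio during 140 s after agonist addition; 0% = ACh EC80 plus DMSO and 100% = DMSO alone without agonist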
M1 ag: human M1 muscarinic receptor agonists, primary screen, Fluo-8 calcium fluorescence, CHO-K1 cells, HTS; Muscarinic acetylcholine receptor M1 (Homo sapiens), P11229; CHO-K1 hM1, agonist mode; 0% DMSO, 100% acetylcholine EC100; activation, % at 3 µM; 360,000 compounds, 0.33% hits; AID 588814, 2011;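 active = activation above the run's mean compound activation plus 3 SD, cut at about 16% in these data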;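 note: peak over basal fluorescence ratio within a 140 s kinetic read after compound addition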
* = called active by the depositor; · = no result given.

SMILES	CHRM1 PAM	M1 PAM parental	CHO-K1 Ca ag	CHO-K1 Ca antag	CHRM1 antagonist	M1 ag
CC(C)(C)Nc1c([N+](=O)[O-])c(=O)sc2ccccc12	12	18	0	-1	-9	-3
Cc1ccc(S(=O)(=O)N(C)c2ccc(C(=O)NCC(c3ccccc3)N3CCCC3)cc2)cc1 (stereo not drawn)	-12	14	2	-11	6	-7
Cc1ccc(-c2cnc(NCc3cc4c(cc3[N+](=O)[O-])OCO4)n2C)cc1C	0	19	17*	-7	-1	-5
O=C(Nc1nnc(-c2ccccc2Cl)o1)c1ccco1	3	5	0	-1	0	-4
O=C1CSc2ccc(C(=O)N3CCCCC3)cc2N1	-3	-5	0	0	3	-3
CC(C)c1c(O)ccc2c1CC[C@H]1C(C)(C)CCC[C@]21C	-2	-11	-1	26*	-21	-2
Cc1cc2nc(C3CCCCC3)c(Cc3cccc(F)c3)n2c(C)c1Br	-4	17	1	-32	-17	-2
COc1ccc(N2C(=O)CC(N3CCN(S(=O)(=O)c4cc(C)ccc4C)CC3)C2=O)cc1 (stereo not drawn)	-5	2	16*	12	5	-4
CN1CCN(NC(=O)Nc2cccc(F)c2)CC1	-13	3	6	3	31*	-3
CC1CCN(c2c(NCC3CCC(C(=O)N4CCCCC4)CC3)c(=O)c2=O)CC1 (stereo not drawn)	-8	-7	0	28*	21	-2
COc1ccccc1C(=O)NC(=O)COC(=O)CN1C(=O)NC2(CCCCC2C)C1=O (stereo not drawn)	3	-13	0	17	-10	-3
CC(=O)NC(c1cccc(F)c1)c1nc(-c2ccc(N(C)C)cc2)cs1 (stereo not drawn)	6	11	1	6	-9	-1
COc1cc(C2CC(=O)C3=C(C2)Nc2ncnn2C3c2cccs2)cc(OC)c1OC (stereo not drawn)	21	14	0	-10	-14	1
N#C/C(=N\Nc1ccc(Cl)cc1)C(N)=S	-3	-22	11	25*	13	7
O=C(NC(c1ccccc1)c1ccsc1)C1CCN(CCOc2ccc(Cl)cc2Cl)CC1 (stereo not drawn)	3	-2	0	-7	-4	-2
CCOC(=O)C1CCCN(c2c(NCc3ccco3)c(=O)c2=O)C1 (stereo not drawn)	12	22	0	-2	-19	27*
C[C@H](CO)N1C[C@H](C)[C@@H](CN(C)C(=O)c2cc(-c3ccccc3)on2)OCc2cn(nn2)CCCC1=O	4	-5	0	-5	-7	-2
COc1ccc(C(NC(=O)C2CCN(CCOc3ccc(Cl)cc3Cl)CC2)c2cccs2)cc1 (stereo not drawn)	5	-2	0	-10	-9	0
CCN(c1ccc(OC)cc1)S(=O)(=O)N1CCCC(C(=O)NCc2ccc(OC(C)C)cc2)C1 (stereo not drawn)	-4	-1	5	-1	-3	-3
CCCNC(=S)NC1CCCC1	-10	-4	0	5	38*	-4
CC(C)C1C(=O)N(Cc2cn(Cc3ccco3)nn2)CCS(=O)(=O)N1Cc1ccc(-c2ccc(F)cc2)cc1 (stereo not drawn)	1	6	1	2	1	-4
COC(=O)c1ccc(CSc2ccccc2NC(=S)Nc2cccc(SC)c2)o1	-1	14	3	-9	-12	-2
Oc1ccc(-c2cnc3c(Nc4cccc(OC(F)(F)C(F)F)c4)nccn23)cc1	-1	-4	1	1	0	1
CCCCCCCCCCCCCCCC[N+](C)(C)Cc1ccc(F)cc1	-24	32	1	-21	44*	-8
O=C(NNS(=O)(=O)c1ccc2ccccc2c1)C1CCN(Cc2ccccc2)CC1	-22	2	1	2	85*	-5
SMILES	CHRM1 PAM	M1 PAM parental	CHO-K1 Ca ag	CHO-K1 Ca antag	CHRM1 antagonist	M1 ag
CC(Oc1ccc(Br)cc1)C(=O)Nc1ccc(S(=O)(=O)NC2=NCCCCC2)cc1 (stereo not drawn)	-8	-12	23*	-4	18	29*
Cc1cccc(C)c1-c1ccc(CN2C(CC(C)C)C(=O)N(Cc3cn(CCO)nn3)CCS2(=O)=O)cc1 (stereo not drawn)	-9	4	7	15	29*	-3
COc1cccc(NC(=O)C(c2ccccc2)N2CCN(CC(=O)N3CCOCC3)CC2)c1 (stereo not drawn)	7	20	0	-13	-3	-1
COC(=O)c1cc(Br)c(N)cc1OC	6	21	0	-14	0	-3
O=C(COC(=O)Cc1ccc(Cl)c(Cl)c1)NCCc1ccccc1	11	-12	0	17	-4	1
Cc1ccc(-c2c3c(=O)n(C)c(=O)n(C)c3cn2Cc2ccccc2)cc1	10	19	4	-5	-8	-6
Cc1ccc(Oc2ccc(OCC(=O)Nc3ccncc3)cc2)cc1	-21	0	11	21	40*	1
O=S1(=O)NC(=NCC(c2ccco2)N2CCCCC2)c2ccccc21 (stereo not drawn)	-24	4	1	-10	57*	-8
CC(C)NCc1cc(Br)ccc1OCc1ccccc1	-17	16	3	-8	29	34*
COc1cccc(-c2nn(C)c3sc(C(=O)N4CCN(c5ccccn5)CC4)cc23)c1	-14	14	5	-1	22*	-1
COc1ccc(NC(=O)c2cc(-c3ccccn3)nc3ccccc23)cc1S(=O)(=O)N(C)C	-10	-8	6	5	34*	-3
COc1ccc(NC(=O)CN(C)C(=O)c2ccc(NS(=O)(=O)c3cccc([N+](=O)[O-])c3)cc2)cc1	8	-29	0	33*	-15	-4
C=CCc1cc(Cl)ccc1OCCOCCNC(C)CC (stereo not drawn)	-24	-2	3	-9	38*	-8
Cc1ccc(N/C(N)=N/c2nc(C)cc(C)n2)cc1	-7	0	9	-3	-6	-5
FC(F)Sc1ccc(-n2c(-c3ccc(Cl)cc3)c[n+]3c2CCC3)cc1	-21	-5	0	0	61*	-6
CCC(=O)N1CCCC1(C)C(=O)Nc1ccc2nc(C)ccc2c1 (stereo not drawn)	1	17	0	5	-5	-2
COc1ccccc1N1CC(C(=O)OC(C)C(=O)Nc2ccc(F)cc2)CC1=O (stereo not drawn)	1	11	1	3	-8	2
Cc1cccc(-c2noc(-c3csc([C@@H]4C[C@H](O)[C@@H](CO)O4)n3)n2)c1	21	11	2	-7	-17	4
COc1ccc(/C=C/C(=O)OCC(=O)Nc2cc(C(N)=O)cc(C(N)=O)c2)cc1	11	-15	11	25*	-8	-7

Compound activity deposited in PubChem by The Scripps Research Institute Molecular Screening Center.
